In paper PMC7862700, “An all-to-all approach to the identification of sequence-specific readers for epigenetic DNA modifications on cytosine” one finds binding signal data, which are given here for one sequence.

What all share (experiment): DAPPL (digital affinity profiling via proximity ligation, sequencing); 10 mM Tris-HCl pH 7.5, 50 mM NaCl, 1 mM DTT, 4% glycerol, room temperature, 30 min; GST-TFs on glutathione beads, 16-mer random dsDNA library, 0.1% formaldehyde crosslink after washing; high values mean tight binding
For one experiment, the target named is T1, FEV (Homo sapiens, UniProt Q99581 1-238).
T1 sequence: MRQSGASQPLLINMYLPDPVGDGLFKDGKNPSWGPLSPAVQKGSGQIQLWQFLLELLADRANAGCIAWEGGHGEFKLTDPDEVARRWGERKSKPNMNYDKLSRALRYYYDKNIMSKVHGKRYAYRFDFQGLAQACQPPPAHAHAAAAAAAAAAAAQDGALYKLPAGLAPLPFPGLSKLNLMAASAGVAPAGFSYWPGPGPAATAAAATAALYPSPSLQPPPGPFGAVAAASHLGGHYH
The note with it: protein: recombinant; tags: N-terminal GST; dsDNA, one strand shown. The method in brief: (§1)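 Human transcription factors carrying a GST fusion were produced in yeast, bound to glutathione beads, tagged with DNA barcodes and pooled together with a tag-only sample. Each pool was held with 200 nmole of a random double-stranded 16-mer DNA library in Tris/NaCl/DTT/glycerol buffer for 30 min at room temperature, then washed, crosslinked in 0.1% formaldehyde, proximity-ligated with BsaI/T4 ligase (1 h, 37 °C), PCR-amplified and sequenced on an Illumina NextSeq500. Binding signal is the read frequency of each hexamer for a given factor divided by its frequency in the tag-only sample.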

A further experiment deals with ETV5 (Homo sapiens, UniProt P41161 1-510). The conditions noted are these: protein: recombinant; tags: N-terminal GST; dsDNA, one strand shown. The method in brief: as §1
The target in the next experiment is HSF1 (Homo sapiens, UniProt Q00613 1-529). The conditions noted are these: protein: recombinant; tags: N-terminal GST; chain copies: 3; dsDNA, one strand shown. The essentials: as §1
In a further experiment the target is T2, SPIC (Homo sapiens, UniProt Q8N5J4 1-248).
T2 sequence: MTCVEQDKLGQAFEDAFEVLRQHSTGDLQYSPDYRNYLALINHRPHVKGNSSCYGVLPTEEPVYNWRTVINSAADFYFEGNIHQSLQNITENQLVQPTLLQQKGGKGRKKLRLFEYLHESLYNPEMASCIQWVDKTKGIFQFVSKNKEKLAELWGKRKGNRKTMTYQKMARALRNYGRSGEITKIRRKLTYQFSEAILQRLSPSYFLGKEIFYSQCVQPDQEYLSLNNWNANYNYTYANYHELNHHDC
The note with it: protein: recombinant; tags: N-terminal GST; dsDNA, one strand shown. The method in brief: as §1

In another experiment the target is ELF4 (Homo sapiens, UniProt Q99607 1-663). The note with it: protein: recombinant; tags: N-terminal GST; dsDNA, one strand shown. The method in brief: as §1
In a further experiment the target is T3, ELK4 (Homo sapiens, UniProt P28324-2 1-405).
T3 sequence: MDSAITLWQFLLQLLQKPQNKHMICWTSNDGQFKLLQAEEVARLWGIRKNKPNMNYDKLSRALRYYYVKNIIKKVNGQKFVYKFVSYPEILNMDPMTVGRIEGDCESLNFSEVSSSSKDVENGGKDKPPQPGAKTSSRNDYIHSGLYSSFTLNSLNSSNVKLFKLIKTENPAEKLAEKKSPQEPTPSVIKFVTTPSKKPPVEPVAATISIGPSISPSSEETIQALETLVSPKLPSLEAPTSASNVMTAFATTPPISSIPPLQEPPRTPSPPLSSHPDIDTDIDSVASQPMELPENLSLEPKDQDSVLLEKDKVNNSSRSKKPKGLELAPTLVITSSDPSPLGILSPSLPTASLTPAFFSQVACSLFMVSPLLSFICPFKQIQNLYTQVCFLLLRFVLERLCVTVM
The conditions noted are these: protein: recombinant; tags: N-terminal GST; dsDNA, one strand shown. The method in brief:
as §1

The next experiment deals with T4, ETV2 (Homo sapiens, UniProt O00321 1-342).
T4 sequence: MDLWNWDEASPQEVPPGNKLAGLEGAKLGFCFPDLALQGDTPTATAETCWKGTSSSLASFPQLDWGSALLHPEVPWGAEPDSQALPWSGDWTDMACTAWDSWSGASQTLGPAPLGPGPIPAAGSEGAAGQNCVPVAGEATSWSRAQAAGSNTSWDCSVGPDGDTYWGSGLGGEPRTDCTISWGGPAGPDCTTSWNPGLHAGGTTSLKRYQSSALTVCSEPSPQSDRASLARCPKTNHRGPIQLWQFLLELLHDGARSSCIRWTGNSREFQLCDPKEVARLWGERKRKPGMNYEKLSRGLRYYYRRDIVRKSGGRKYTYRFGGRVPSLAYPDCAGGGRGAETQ
The note with it: protein: recombinant; tags: N-terminal GST; dsDNA, one strand shown. The method in brief:
as §1

Another experiment addresses T5, ELF3 (Homo sapiens, UniProt P78545 1-371).
T5 sequence: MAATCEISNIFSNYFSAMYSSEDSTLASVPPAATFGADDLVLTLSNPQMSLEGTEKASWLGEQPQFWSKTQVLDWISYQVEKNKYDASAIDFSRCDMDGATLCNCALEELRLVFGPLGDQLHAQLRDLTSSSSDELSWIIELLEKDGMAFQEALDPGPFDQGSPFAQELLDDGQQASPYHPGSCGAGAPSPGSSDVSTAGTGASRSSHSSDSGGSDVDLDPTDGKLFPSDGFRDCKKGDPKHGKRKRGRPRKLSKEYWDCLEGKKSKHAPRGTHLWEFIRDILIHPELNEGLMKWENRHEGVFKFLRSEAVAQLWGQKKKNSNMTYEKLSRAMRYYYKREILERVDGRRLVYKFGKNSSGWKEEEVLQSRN
The note with it: protein: recombinant; tags: N-terminal GST; dsDNA, one strand shown. The method in brief:
as §1

In a further experiment the target is CRX (Homo sapiens, UniProt O43186 1-299). The conditions noted are these: protein: recombinant; tags: N-terminal GST; dsDNA, one strand shown. The method in brief: as §1
The target of a further experiment is ETV1 (Homo sapiens, UniProt P50549 1-477). The conditions noted are these: protein: recombinant; tags: N-terminal GST; dsDNA, one strand shown. The essentials:
as §1

Another experiment deals with T6, ERF (Homo sapiens, UniProt P50548 1-548).
T6 sequence: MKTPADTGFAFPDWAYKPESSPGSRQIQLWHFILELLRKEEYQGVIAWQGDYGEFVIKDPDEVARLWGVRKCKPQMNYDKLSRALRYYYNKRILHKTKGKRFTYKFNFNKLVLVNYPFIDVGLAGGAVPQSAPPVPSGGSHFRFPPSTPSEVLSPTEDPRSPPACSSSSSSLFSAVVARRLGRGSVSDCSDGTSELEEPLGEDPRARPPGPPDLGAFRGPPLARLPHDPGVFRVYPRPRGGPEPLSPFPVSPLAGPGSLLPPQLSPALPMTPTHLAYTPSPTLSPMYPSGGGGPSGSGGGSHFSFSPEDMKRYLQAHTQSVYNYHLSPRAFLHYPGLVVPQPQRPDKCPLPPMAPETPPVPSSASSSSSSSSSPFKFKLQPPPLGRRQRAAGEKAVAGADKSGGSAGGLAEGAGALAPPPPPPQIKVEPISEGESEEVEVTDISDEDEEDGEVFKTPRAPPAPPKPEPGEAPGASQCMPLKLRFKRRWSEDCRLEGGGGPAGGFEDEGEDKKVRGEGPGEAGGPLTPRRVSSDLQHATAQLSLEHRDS
The note with it: protein: recombinant; tags: N-terminal GST; dsDNA, one strand shown. The method in brief: as §1

The target of the next experiment is T7, ETV3L (Homo sapiens, UniProt Q6ZN32 1-361).
T7 sequence: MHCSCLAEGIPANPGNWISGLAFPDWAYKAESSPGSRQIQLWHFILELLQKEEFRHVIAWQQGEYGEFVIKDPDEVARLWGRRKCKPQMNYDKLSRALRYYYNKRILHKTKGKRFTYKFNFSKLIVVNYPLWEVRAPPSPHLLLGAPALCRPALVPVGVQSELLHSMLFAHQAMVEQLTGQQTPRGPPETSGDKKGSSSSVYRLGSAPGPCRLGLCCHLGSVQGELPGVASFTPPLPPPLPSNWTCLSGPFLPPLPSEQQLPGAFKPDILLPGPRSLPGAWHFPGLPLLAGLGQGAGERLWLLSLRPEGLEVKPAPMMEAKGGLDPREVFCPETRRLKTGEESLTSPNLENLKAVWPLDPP
The note with it: protein: recombinant; tags: N-terminal GST; dsDNA, one strand shown. The essentials: as §1

For the next experiment, the target named is T8, ETS2 (Homo sapiens, UniProt P15036 1-469).
T8 sequence: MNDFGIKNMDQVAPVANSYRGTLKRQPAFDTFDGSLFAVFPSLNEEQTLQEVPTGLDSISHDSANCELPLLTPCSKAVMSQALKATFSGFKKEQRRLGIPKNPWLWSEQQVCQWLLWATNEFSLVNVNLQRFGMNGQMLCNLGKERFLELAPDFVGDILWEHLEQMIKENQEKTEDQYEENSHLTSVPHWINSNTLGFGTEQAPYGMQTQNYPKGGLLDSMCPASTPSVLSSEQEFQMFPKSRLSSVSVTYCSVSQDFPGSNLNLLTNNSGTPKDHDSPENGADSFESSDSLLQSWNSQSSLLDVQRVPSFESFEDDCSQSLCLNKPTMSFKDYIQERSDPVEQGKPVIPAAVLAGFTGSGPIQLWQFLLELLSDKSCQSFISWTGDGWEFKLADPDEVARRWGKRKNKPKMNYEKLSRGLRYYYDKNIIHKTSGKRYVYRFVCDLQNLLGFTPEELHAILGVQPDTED
The conditions noted are these: protein: recombinant; tags: N-terminal GST; dsDNA, one strand shown. The method in brief: as §1

The target of a further experiment is T9, SPDEF (Homo sapiens, UniProt O95238 1-335).
T9 sequence: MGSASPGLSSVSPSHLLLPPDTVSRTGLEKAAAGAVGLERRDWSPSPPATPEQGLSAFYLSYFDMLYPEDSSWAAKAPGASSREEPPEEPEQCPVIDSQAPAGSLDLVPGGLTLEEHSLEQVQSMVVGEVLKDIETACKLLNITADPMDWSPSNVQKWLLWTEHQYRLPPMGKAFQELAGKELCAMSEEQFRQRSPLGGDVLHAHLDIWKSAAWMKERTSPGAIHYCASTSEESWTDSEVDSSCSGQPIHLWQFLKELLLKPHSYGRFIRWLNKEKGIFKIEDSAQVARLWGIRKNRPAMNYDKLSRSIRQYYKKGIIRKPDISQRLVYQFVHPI
The note with it: protein: recombinant; tags: N-terminal GST; dsDNA, one strand shown. The essentials: as §1

The target of the next experiment is T10, ETV7 (Homo sapiens, UniProt Q9Y603 1-341).
T10 sequence: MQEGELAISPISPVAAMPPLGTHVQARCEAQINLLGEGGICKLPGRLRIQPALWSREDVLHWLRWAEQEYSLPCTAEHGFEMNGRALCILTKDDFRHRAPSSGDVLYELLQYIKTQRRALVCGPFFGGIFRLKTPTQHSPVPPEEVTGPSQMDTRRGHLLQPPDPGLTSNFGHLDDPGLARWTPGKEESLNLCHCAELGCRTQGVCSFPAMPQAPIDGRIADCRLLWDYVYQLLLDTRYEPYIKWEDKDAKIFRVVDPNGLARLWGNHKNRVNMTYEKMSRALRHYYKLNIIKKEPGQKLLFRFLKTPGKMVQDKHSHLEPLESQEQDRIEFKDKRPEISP
The note with it: protein: recombinant; tags: N-terminal GST; dsDNA, one strand shown. The essentials:
as §1

The target of a further experiment is T11, ELF5 (Homo sapiens, UniProt Q9UKW6-2 1-255).
T11 sequence: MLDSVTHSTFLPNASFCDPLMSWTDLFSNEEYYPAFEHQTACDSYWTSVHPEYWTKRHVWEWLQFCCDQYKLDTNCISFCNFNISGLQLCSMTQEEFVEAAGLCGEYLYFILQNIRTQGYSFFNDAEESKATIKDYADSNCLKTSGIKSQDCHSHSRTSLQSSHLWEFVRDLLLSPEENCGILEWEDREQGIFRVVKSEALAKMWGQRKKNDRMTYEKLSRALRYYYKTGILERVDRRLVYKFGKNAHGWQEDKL
The note with it: protein: recombinant; tags: N-terminal GST; dsDNA, one strand shown. The essentials:
as §1

For another experiment, the target named is T12, ETV3 (Homo sapiens, UniProt P41162-2 1-143).
T12 sequence: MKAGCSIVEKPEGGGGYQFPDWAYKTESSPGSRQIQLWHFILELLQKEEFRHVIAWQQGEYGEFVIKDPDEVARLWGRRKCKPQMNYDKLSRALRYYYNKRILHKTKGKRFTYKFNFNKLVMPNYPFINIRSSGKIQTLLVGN
The conditions noted are these: protein: recombinant; tags: N-terminal GST; dsDNA, one strand shown. The method in brief: as §1

In the next experiment the target is ETV6 (Homo sapiens, UniProt P41212 1-452). The conditions noted are these: protein: recombinant; tags: N-terminal GST; dsDNA, one strand shown. The essentials: as §1
Chain of ETV6 (P41212 whole entry): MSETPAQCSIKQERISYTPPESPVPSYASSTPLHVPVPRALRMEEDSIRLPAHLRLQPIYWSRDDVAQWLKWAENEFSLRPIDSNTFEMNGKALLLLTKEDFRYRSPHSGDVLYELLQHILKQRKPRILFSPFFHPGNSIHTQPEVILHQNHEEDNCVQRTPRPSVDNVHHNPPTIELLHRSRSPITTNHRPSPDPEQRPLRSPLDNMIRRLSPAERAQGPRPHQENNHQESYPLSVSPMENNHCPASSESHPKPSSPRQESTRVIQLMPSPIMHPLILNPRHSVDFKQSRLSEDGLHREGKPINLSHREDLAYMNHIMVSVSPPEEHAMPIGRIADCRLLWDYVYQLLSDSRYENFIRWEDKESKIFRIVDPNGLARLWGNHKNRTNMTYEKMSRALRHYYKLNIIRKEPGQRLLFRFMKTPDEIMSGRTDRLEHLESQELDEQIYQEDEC

Chain of ETV5 (P41161 whole entry): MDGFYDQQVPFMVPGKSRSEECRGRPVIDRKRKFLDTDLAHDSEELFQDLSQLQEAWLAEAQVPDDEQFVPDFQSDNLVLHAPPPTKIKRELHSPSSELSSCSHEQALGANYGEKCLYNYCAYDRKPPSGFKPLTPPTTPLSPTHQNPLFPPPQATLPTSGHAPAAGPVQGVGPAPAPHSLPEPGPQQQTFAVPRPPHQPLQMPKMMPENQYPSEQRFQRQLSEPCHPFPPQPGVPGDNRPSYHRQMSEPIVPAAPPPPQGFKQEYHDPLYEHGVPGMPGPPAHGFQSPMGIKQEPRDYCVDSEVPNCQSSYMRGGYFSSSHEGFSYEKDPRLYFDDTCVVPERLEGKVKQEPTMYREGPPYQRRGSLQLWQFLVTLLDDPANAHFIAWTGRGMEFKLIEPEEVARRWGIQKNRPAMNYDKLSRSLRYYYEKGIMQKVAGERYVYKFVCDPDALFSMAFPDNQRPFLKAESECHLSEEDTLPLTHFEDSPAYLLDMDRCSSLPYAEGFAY
Chain of ETV1 (P50549 whole entry): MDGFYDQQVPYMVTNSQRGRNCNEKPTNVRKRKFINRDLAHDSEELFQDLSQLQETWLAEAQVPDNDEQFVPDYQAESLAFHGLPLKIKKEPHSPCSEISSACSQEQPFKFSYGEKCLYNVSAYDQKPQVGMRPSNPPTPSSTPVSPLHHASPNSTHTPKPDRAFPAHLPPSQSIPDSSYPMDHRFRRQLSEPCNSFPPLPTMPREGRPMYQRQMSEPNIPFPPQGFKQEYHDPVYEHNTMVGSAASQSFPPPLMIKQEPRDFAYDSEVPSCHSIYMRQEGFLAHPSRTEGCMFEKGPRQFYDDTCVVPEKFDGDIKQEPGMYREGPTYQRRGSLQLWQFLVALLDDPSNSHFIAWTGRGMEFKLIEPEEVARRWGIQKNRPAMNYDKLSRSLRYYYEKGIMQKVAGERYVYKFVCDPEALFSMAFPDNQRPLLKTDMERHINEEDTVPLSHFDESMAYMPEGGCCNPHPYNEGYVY
Chain of CRX (O43186 whole entry): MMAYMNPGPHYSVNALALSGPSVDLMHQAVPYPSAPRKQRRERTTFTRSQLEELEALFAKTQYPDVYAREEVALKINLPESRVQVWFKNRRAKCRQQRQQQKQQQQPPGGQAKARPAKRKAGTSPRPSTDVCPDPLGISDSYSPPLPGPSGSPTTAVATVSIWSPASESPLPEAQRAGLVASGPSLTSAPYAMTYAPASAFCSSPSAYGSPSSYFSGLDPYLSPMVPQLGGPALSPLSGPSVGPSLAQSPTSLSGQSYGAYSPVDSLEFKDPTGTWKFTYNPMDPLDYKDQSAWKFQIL
Chain of HSF1 (Q00613 whole entry): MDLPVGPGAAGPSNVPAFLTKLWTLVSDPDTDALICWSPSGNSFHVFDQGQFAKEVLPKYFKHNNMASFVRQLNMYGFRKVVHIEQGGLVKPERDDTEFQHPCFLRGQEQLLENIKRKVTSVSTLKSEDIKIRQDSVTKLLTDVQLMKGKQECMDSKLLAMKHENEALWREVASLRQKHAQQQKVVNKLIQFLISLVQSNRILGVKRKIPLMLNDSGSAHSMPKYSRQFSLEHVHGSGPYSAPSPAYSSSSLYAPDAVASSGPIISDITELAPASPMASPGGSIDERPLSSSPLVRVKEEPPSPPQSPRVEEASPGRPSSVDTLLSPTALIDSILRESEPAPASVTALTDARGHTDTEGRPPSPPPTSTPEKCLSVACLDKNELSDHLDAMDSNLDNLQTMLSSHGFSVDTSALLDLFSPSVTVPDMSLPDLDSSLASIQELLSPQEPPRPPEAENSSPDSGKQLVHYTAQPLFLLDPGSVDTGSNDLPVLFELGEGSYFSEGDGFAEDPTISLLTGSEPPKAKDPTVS
Chain of ELF4 (Q99607 whole entry): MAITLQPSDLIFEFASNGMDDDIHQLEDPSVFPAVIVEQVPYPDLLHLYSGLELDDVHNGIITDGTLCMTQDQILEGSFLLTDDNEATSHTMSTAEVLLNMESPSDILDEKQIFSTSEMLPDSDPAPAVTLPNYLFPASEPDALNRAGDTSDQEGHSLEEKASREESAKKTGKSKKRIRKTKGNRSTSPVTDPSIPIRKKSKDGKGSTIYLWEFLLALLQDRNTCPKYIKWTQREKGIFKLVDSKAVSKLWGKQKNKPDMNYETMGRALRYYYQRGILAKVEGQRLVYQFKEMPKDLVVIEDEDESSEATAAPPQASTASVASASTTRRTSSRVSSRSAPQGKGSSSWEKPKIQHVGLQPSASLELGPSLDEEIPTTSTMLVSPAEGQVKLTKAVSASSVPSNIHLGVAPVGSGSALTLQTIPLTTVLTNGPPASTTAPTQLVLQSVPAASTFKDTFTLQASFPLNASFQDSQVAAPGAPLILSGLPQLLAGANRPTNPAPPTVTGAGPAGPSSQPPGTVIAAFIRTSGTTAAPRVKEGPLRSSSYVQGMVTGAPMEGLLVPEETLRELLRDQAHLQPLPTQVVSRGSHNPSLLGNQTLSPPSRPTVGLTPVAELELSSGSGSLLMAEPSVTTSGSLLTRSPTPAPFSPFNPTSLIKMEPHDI

ATACAG: the binding signal is 1.14 fold enrichment (6-mer frequency, TF over GST control) with FEV; 1.13 fold enrichment (6-mer frequency, TF over GST control) with ETV5; 1.02 fold enrichment (6-mer frequency, TF over GST control) with HSF1; 1.14 fold enrichment (6-mer frequency, TF over GST control) in the experiment with SPIC; 1.18 fold enrichment (6-mer frequency, TF over GST control) in the experiment with ELF4; 1.08 fold enrichment (6-mer frequency, TF over GST control) in the experiment with ELK4. For the same sequence, the binding signal with ETV2 was 1.24 fold enrichment (6-mer frequency, TF over GST control); in the experiment with ELF3 it was 1.12 fold enrichment (6-mer frequency, TF over GST control); with CRX, 1.02 fold enrichment (6-mer frequency, TF over GST control); with ETV1 it was 1.11 fold enrichment (6-mer frequency, TF over GST control); with ERF, 1.16 fold enrichment (6-mer frequency, TF over GST control); with ETV3L, 1.1 fold enrichment (6-mer frequency, TF over GST control). Further, the binding signal with ETS2 was 1.17 fold enrichment (6-mer frequency, TF over GST control); in the experiment with SPDEF it was 1.21 fold enrichment (6-mer frequency, TF over GST control); in the experiment with ETV7, 1.18 fold enrichment (6-mer frequency, TF over GST control); with ELF5, 1.17 fold enrichment (6-mer frequency, TF over GST control); with ETV3 it was 1.18 fold enrichment (6-mer frequency, TF over GST control); with ETV6, 1.12 fold enrichment (6-mer frequency, TF over GST control).
